Among the data in the supplement of paper PMC4723716 are viability index values, retold here.

The subject of this test is Plasmodium falciparum NF54 stage V gametocytes. The test is described as follows: viability index relative to DMSO control (fraction); higher = less gametocyte killing. Particulars: 2.5 µM, incubation time: 72 h. The method in brief:
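Stage V gametocytes of P. falciparum NF54 were held in serum-free screening medium at 0.75% gametocytemia and 1.25% hematocrit, 10 µl per well of a 1,536-well plate, and exposed to compound at 2.5 µM for 72 hr at 37°C under low oxygen. A 3 µl mix of 2.5 µM MitoTracker Red CMXRos with 0.13% saponin was then added for one to two hours, after which one field per well was imaged and red particles of 20–70 µm2 were counted. The viability index equals this count divided by the plate mean from wells given solvent alone.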

Setting [1] is: library set: Broad Institute DOS.
Where [2] appears, read: library set: Broad Institute Blood Stage.

± gives the uncertainty stated by the source. In all, about 9,900 compounds were measured (“viability index relative to DMSO control”: median about 1, lowest 2% from about 0.85 on). This is one part of a sample in which the lowest values are shown more often than they occur.

Turning to `CCc1nc(N2[C@H](CO)[C@H](c3ccccc3-c3ccc(F)cc3)[C@@H]2C#N)sc1C`, the viability index under setting [1] is 1.03 ± 0.12.

In the case of `O=C(Nc1cccc(Cl)c1)N1C[C@H]2[C@@H](c3ccccc31)[C@@H](CO)N2Cc1cccnc1`, under setting [1], the viability index was 1.06 ± 0.092.

For `C[C@H](CO)N1C[C@H](C)[C@H](CN(C)Cc2ccc(C(=O)Nc3ccccc3N)cc2)OCc2cnnn2CCCC1=O`, the viability index under setting [1] came to 0.953 ± 0.042.

The molecule `COc1ccc2c3c([C@@H](CO)N(C[C@]33CN(C3)C(=O)CC3CC3)C(=O)C3CCCC3)n(C)c2c1` displayed a viability index under setting [1] of 0.932 ± 0.021.

`CN(C)CC(=O)N1[C@H](C(=O)Nc2nccs2)[C@@H](CO)[C@@H]2Cn3c(ccc(C4=CCCCC4)c3=O)[C@@H]21` showed a viability index under setting [1] of 1.02 ± 0.015.

For `COc1ccc(S(=O)(=O)N(C)C[C@@H]2Oc3ccc(NC(=O)Nc4ccc(C(F)(F)F)cc4)cc3C(=O)N([C@H](C)CO)C[C@H]2C)cc1`, the viability index under setting [1] amounted to 0.957 ± 0.08.

`CC(C)C#Cc1ccc([C@@H]2[C@@H](CO)N3C(=O)CN(C(=O)Cc4ccccc4)C[C@@H]23)cc1` had a viability index under setting [1] of 1.07 ± 0.047.

In turn, `C[C@H](CO)N1C[C@H](C)[C@@H](CN(C)C(=O)C2CCCCC2)Oc2ncc(/C=C/c3ccccc3)cc2C1=O` registered a viability index under setting [2] of 0.735 ± 0.028.

The molecule `C[C@H]1CN([C@@H](C)CO)C(=O)c2c(c3ccccc3n2C)-c2ccccc2CO[C@H]1CN(C)S(=O)(=O)c1ccc(F)cc1` showed a viability index under setting [2] of 0.929 ± 0.041.

For the molecule `C/C=C/c1ccc([C@H]2[C@@H](CO)N(CC3CCCCC3)[C@@H]2CNC(C)C)cc1`, under setting [2], the viability index turned out to be 0.565 ± 0.068.

In the case of `COc1cccc(-c2cccc(-c3nc(C(=O)NCc4ccc(Oc5ccccc5)cc4)cc4c3[C@@H](CCO)N(S(=O)C(C)(C)C)C4)c2)c1` (stereo partly drawn), under setting [2], the viability index is 0.799 ± 0.032.

`C[C@@H]1CN([C@H](C)CO)C(=O)c2cccc(NC(=O)Nc3ccc(F)cc3)c2O[C@H]1CN(C)S(=O)(=O)c1ccc(Cl)cc1`: under setting [1], the viability index worked out at 0.92 ± 0.22.

Molecule `CC(=O)N1C[C@@H]2N[C@H](C1)[C@H]2c1ccc(-c2ccccc2)cc1` registered a viability index under setting [1] of 1.11 ± 0.016.

Consider `CO[C@H]1CN(C)C(=O)c2ccc(NC(=O)c3cc(C)on3)cc2OC[C@H](C)NC[C@H]1C`, for which the viability index under setting [1] stood at 0.98 ± 0.029.

`CNC(=O)C[C@@H]1CC[C@@H]2[C@@H](COc3ccc(NC(=O)c4ccccc4F)cc3C(=O)N2C)O1`: the viability index under setting [1] was 1.13 ± 0.083.

Consider `Cc1noc(C)c1S(=O)(=O)Nc1ccc2c(c1)C(=O)N([C@H](C)CO)C[C@@H](C)[C@H](CN(C)Cc1ccc(C(=O)O)cc1)OCCCC[C@@H](C)O2`, for which, under setting [1], the viability index was 1.07 ± 0.12.

As for `C[C@H]1CN([C@@H](C)CO)C(=O)c2cc(-c3cccc(C#N)c3)cnc2O[C@@H]1CN(C)C(=O)C1CCOCC1`, the viability index under setting [1] was found to be 1.04 ± 0.025.

`C/C=C/c1ccc([C@H]2[C@@H](CO)N3C(=O)CN(S(=O)(=O)c4ccccc4)C[C@H]23)cc1` displayed a viability index under setting [1] of 0.975 ± 0.12.

Take `COc1cccc(C#Cc2ccc([C@@H]3[C@@H](C#N)N(C(=O)C4CCCCC4)[C@H]3CO)cc2)c1`: the viability index under setting [2] came out at 0.7 ± 0.1.

For the molecule `O=C(C[C@@H]1C[C@@H]2c3cc(NS(=O)(=O)c4ccc(F)cc4)ccc3O[C@@H]2[C@H](CO)O1)N1CCc2ccccc2C1`, the viability index under setting [1] worked out at 1.13 ± 0.069.

Under setting [1], `CN(C)C(=O)c1cccc(-c2ccc3c(c2)[C@H]2[C@H](CCN2C(=O)Cc2ccccc2)[C@H](CO)N3)c1` showed a viability index of 1.03 ± 0.03.

Molecule `CN(C)CC(=O)N1[C@H](C#N)[C@H](c2ccccc2-c2ccccc2F)[C@@H]1CO` had a viability index under setting [1] of 1.1 ± 0.066.

With `C[C@H](CO)N1C[C@H](C)[C@@H](CN(C)S(=O)(=O)c2ccc(Cl)cc2)OCCCC[C@H](C)Oc2ccc(NC(=O)Nc3ccc(C(F)(F)F)cc3)cc2C1=O`, the viability index under setting [1] turned out to be 1.1 ± 0.11.

For `CN(C)C(=O)c1cccc(-c2cccc(-c3nc(C(=O)N4CCCCC4)cc4c3[C@H](CCO)N([S@@](=O)C(C)(C)C)C4)c2)c1`, the viability index under setting [1] came to 1.04 ± 0.0013.

`CO[C@H](CN(C)Cc1ccc2c(c1)OCO2)[C@H](C)CN(C(=O)c1ccccc1)[C@@H](C)CO` gave a viability index under setting [1] of 1.067 ± 0.0074.

For the molecule `Cc1cccc(S(=O)(=O)N2CC[C@@H]3[C@H]2c2cc(-c4ccccc4F)ccc2N[C@@H]3CO)c1`, under setting [1], the viability index was found to be 0.926 ± 0.08.

For `O=C(Nc1cccc(F)c1)N1CCCCN2[C@H](C1)[C@H](c1ccc(C#Cc3cccnc3)cc1)[C@@H]2CO`, the viability index under setting [1] turned out to be 0.836 ± 0.036.

`COc1ccc2c3c([C@@H](CO)N(C[C@]33CCN(CC3)C(=O)Nc3cccc(F)c3)C(=O)CN3CCOCC3)n(C)c2c1` returned a viability index under setting [1] of 0.993 ± 0.12.

`Cc1ccc(S(=O)(=O)Nc2cccc3c2O[C@H](CN(C)C(=O)Nc2ccc(C(F)(F)F)cc2)[C@H](C)CN([C@H](C)CO)C3=O)cc1` came in with a viability index under setting [1] of 1.07 ± 0.04.

As for `CN1C(=O)c2cc(NC(=O)Nc3ccc(Cl)cc3)ccc2OC[C@H]2O[C@@H](CC(=O)NCCN3CCCCC3)CC[C@H]21`, the viability index under setting [1] turned out to be 1.01 ± 0.025.

On to `O=C(c1ccc2c(c1)OCO2)N1C[C@@H]2N[C@H](C1)[C@H]2c1ccc(/C=C/c2ccccc2)cc1`, for which the viability index under setting [1] was 1.05 ± 0.017.

For `COc1ccc2c3c([nH]c2c1)[C@@H](CO)N(C[C@]31CCN(CC2CCCCC2)CC1)C(=O)CN(C)C`, the viability index under setting [2] was found to be 0.807 ± 0.026.

In turn, `COCc1cn([C@@H]2C[C@@H]3O[C@H](CO)CC[C@@H]3O[C@@H]2CCc2ccc(-c3ccc(OC)cc3)cc2)nn1` had a viability index under setting [2] of 0.791 ± 0.041.

Under setting [1], `COC(=O)C[C@H]1C[C@H]2c3cc(N)ccc3O[C@H]2[C@H](CO)O1` gave a viability index of 1.05 ± 0.0071.

With `COc1cccc(S(=O)(=O)N2CCCCN3[C@@H](CO)[C@@H](c4ccc(C#CCC(C)C)cc4)[C@@H]3C2)c1`, under setting [1], the viability index was 0.393 ± 0.021.

`CCCN(C)C[C@H]1Oc2cc(/C=C/c3ccccc3)ccc2S(=O)(=O)N([C@H](C)CO)C[C@@H]1C` yielded a viability index under setting [1] of 1.02 ± 0.016.

With `C/C=C/c1ccc([C@H]2[C@@H]3CN(C(=O)Nc4ccccc4F)C[C@H]2N3)cc1`, the viability index under setting [1] came out at 1.06 ± 0.034.
